These results are taken from PubChem BioAssay (Tox21).

Inconclusive results are not listed. A call without a number means that no potency is given here. The source made the active and inactive calls. The call rests on the fitted dose curve; in most records, active means well fitted cell-killing curve with a large enough effect in the repeat runs; inconclusive means weak or mixed curves, or effect the other way; inactive means flat fitted curve, though single readings scatter.
Potency means the concentration at half of the fitted maximal effect.

A short description of the assay: qHTS assay to identify small molecule that activate the aryl hydrocarbon receptor (AhR) signaling pathway - cell viability counter screen (AID 743086). Further: nearly all actives have a fitted effect of over 45% in size. The note with it: HepG2-AhR-luc viability, CellTiter-Fluor, 24 h; series mostly up to 70.3 µM. From the text:
U.S. Tox21 Program National Center for Advancing Translational Sciences [NCATS] NIH Chemical Genomics Center [NCGC] U.S. Environmental Protection Agency [EPA] National Institutes of Environmental Health Sciences [NIEHS] National Toxicology Program [NTP] U.S. Food and Drug Administration [FDA] Tox21 Assay overview: The Aryl hydrocarbon Receptor (AhR), a member of the family of basic helix-loop-helix transcription factors, is crucial to adaptive responses to environmental changes. AhR mediates cellular responses to environmental pollutants such as aromatic hydrocarbons through induction of phase I and II enzymes but also interacts with other nuclear receptor signaling pathways A cell based HepG2-AhR-luc assay (HG2L7.5c1 cell line, developed by Dr. Michael S. Denison, University of California at Davis) was used to assess the activation of AhR. HepG2 (human hepatocellular carcinoma) cells were stably transfected with an Ah receptor-responsive firefly luciferase reporter gene plasmid containing 20 dioxin responsive elements and luciferase reporter gene. Increased luciferase activity can be used to identify the compounds that induce AhR activation. The cytotoxicity of the compounds screened against the HepG2-AhR-luc cell line was tested in parallel by measuring the cell viability using CellTiter-Fluor assay in the same wells.
Tox21 Assay Protocol Summary: 4000 cells in 5 uL/well were dispensed into white wall/solid bottom 1536-well plates using a Multidrop Combi (Thermo Fisher Scientific Inc., Waltham, MA) dispenser. After the assay plates were incubated at 37C for 5 h, 23 nL of compound or DMSO vehicle was transferred to the assay plates by a pintool station (Kalypsys, San Diego, CA). The plates were incubated at 37C for 24 hr. For cell viability measurement, 1 ul/well of CellTiter-Fluor reagent (Promega, Madison, WI) was added into the assay plates using a Flying Reagent Dispenser (FRD) (Aurora Discovery, CA),and then the assay plates were incubated at 37C for 30 min. The fluorescence intensity in the plates was measured using a ViewLux plate reader (PerkinElmer, Shelton, CT), followed by the addition of 4 uL of ONE-Glo Luciferase Assay reagent (Promega) using an FRD (Aurora Discovery). After the assay plates were incubated at room temperature for 30 min, luminescence intensity was measured using a ViewLux plate reader (Perkin Elmer).
(Quantitative high-throughput screening tests each substance at several concentrations.)
In the case of `Cc1nccn1-c1ccc(Sc2cccc(C3(C(N)=O)CCOCC3)c2)cc1`, the Potency result is “inactive”.

With `CO[C@H]1O[C@H](CO)[C@@H](O)[C@H](O)[C@H]1O`, the Potency entry is “inactive”.

As for `O=S1OCCO1`, the Potency entry was “inactive”.

With `CCCCN(CCCC)CCCOC(=O)c1ccc(N)cc1`, the Potency result was “inactive”.

On to `CC1=CC(O)CC(C)(C)C1` (stereo not given), for which the Potency entry is “inactive”.

In the case of `COC(OC)(C(=O)c1ccccc1)c1ccccc1`, the Potency entry was “inactive”.

Consider `C=CC(C)(C)CC(=O)OC`, for which the Potency entry is “inactive”.

As for `COc1cc2[nH]c(=O)[nH]c(=O)c2cc1OC`, the Potency entry is “inactive”.

For the molecule `CCCC1C(CC)=CC(CC)=CN1c1ccccc1` (stereo not given), the Potency result was “inactive”.

For the molecule `O=C(O)c1cccnc1C(=O)O`, the Potency entry was “inactive”.

As to `CC(C)=CC=O`, the Potency result is “inactive”.

As to `O=[N+]([O-])c1cccc(S(=O)(=O)NCCNS(=O)(=O)c2cccc([N+](=O)[O-])c2)c1`, the Potency result is “inactive”.

Turning to `CN1CCCN=C1/C=C/c1cccs1`, the Potency result was “inactive”.

Consider `O=C(CCCCCCC(=O)Nc1ccccc1)NO`, for which the Potency entry was “inactive”.

For the molecule `Cc1cc(C(=C2C=CC(=Nc3ccc(S(=O)(=O)O)cc3S(=O)(=O)O)C=C2)c2ccc(Nc3ccc(S(=O)(=O)O)cc3)cc2)ccc1N`, the Potency result was “inactive”.

In the case of `O=C(c1ccc(O)cc1)c1ccc(Cl)cc1`, the Potency entry was “inactive”.

Turning to `Cc1ccc(/C=N/n2c(-c3ccccc3)csc2=S)cc1`, the Potency entry was “inactive”.

Take `OC/C(Br)=C(\Br)CO`: the Potency result was “inactive”.

For the molecule `CN1C(=O)CC(C)(c2ccccc2)C1=O` (stereo not given), the Potency entry was “inactive”.

`Cc1ccc(S(=O)(=O)NC2CCCCC2)cc1`: the Potency entry is “inactive”.

With `CC1=CC(=O)CC(C)(C)C1(O)/C=C/C(C)=C\C(=O)O` (stereo not given), the Potency result was “inactive”.

As for `CC(COc1ccc(C(C)(C)C)cc1)OS(=O)OCCCl` (stereo not given), the Potency result is “inactive”.

With `CNC(=S)NC`, the Potency entry is “inactive”.

`CCCCC(=O)O[C@]1(C(=O)CO)[C@@H](C)C[C@H]2[C@@H]3CCC4=CC(=O)C=C[C@]4(C)[C@@]3(F)[C@@H](O)C[C@@]21C`: the Potency result is “inactive”.

For `CC(C)(O)c1ccccc1CC[C@@H](SCC1(CC(=O)O)CC1)c1cccc(/C=C/c2ccc3ccc(Cl)cc3n2)c1`, the Potency entry is “inactive”.

On to `CCCCOC(=O)CCS`, for which the Potency entry was “inactive”.

For `C=CC(C)(O)CCCC(C)CCCC(C)CCCC(C)C` (stereo not given), the Potency result was “inactive”.

For `C[Si]1(C)O[Si](C)(C)O[Si](C)(C)O1`, the Potency result was “inactive”.

Turning to `CCOC(=O)c1ccccc1OC`, the Potency entry was “inactive”.

With `CC1CN(c2cc3c(cc2F)c(=O)c(C(=O)O)cn3-c2ccc(F)cc2F)CCN1` (stereo not given), the Potency result is “inactive”.

Consider `COc1ccccc1N=Nc1c(S(=O)(=O)O)cc2cc(S(=O)(=O)O)cc(NC(C)=O)c2c1O`, for which the Potency is 22.9 µM (active).

As for `O=C1NCCN1`, the Potency result is “inactive”.

Consider `CCCc1c(OCCCOc2ccc(OCC(=O)O)cc2)ccc(C(C)=O)c1O`, for which the Potency entry was “inactive”.

In the case of `Cc1c(C(=O)NN2CCCCC2)nn(-c2ccc(Cl)cc2Cl)c1-c1ccc(Cl)cc1`, the Potency result was “inactive”.

Regarding `CCN(CC)CCNC(=O)c1ccc(NC(C)=O)cc1`, the Potency entry is “inactive”.

As to `CCn1cc(C(=O)O)c(=O)c2cc(F)c(N3CCNCC3)nc21`, the Potency entry is “inactive”.

For the molecule `COCCOC`, the Potency result was “inactive”.

As to `CCCOC(=O)c1ccc(C(=O)OCCC)nc1`, the Potency result is “inactive”.

Regarding `CCCCCCCCCCCCCCCCBr`, the Potency entry was “inactive”.

On to `CC(N)CN` (stereo not given), for which the Potency result was “inactive”.
